TrxR1 substrate – qHTS Assay for Substrates of Mammalian Selenoprotein Thioredoxin Reductase 1 (TrxR1): qHTS. AID 588456, 2011. actives 0.01% (n = 390,000). Potency, µM (top dose mostly 114 µM), for inactives: at the top dose activity change, negative = substrate turnover. purified TrxR1 substrate turnover, NADPH consumption readout; also: nearly all actives have a fitted effect of over 50% in size
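Rat TrxR1, dispensed at 90 nM, was prereduced with 400 uM NADPH (final) for 5 min at ~22 deg C, then incubated with compound 15 min before 400 uM selenite. A first-read NADPH fluorescence drop versus no-compound background flagged substrates.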
VDR inhibitor – Inhibitors of the vitamin D receptor (VDR): qHTS | Vitamin D3 receptor (Homo sapiens), P11473 | VDR-SRC2-3 peptide fluorescence polarization, 2 h | Potency, µM, for the others: max response, negative = inhibition, most hits filed as inhibitors | actives 0.93% (n = 400,000)
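Fluorescence polarization assay measuring small-molecule disruption of VDR binding to the coregulator peptide SRC2-3. Compounds were pin-transferred (23 nl) into the reagent mix and incubated 2 h at room temperature before reading.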
rTrxR1 inhibitor – qHTS Assay for Inhibitors of Mammalian Selenoprotein Thioredoxin Reductase 1 (TrxR1): qHTS; recombinant rTrxR1, NADPH fluorescence consumption, selenite substrate; Potency, µM (top dose mostly 114 µM), for inactives: at the top dose activity change, negative = inhibition, actives largely listed as inhibitors; actives 1% (n = 390,000); Thioredoxin reductase 1, cytoplasmic (Rattus norvegicus), O89049; AID 588453, 2011; also: nearly all actives have a fitted effect of over 65% in size
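Rat TrxR1 (90 nM in the dispensed reagent) was pre-reduced with 400 uM NADPH for 5 min at room temperature, then incubated with compound for 15 min. After 400 uM selenite was added, NADPH fluorescence (Ex 340/Em 450 nm) was followed for 8 min.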
Sfp PPTase inh – qHTS Assay for Inhibitors of Bacillus subtilis Sfp phosphopantetheinyl transferase (PPTase) | Potency, µM, for inactives: largest response in the series, negative = inhibition, hits mostly inhibitors | actives 3.5% (n = 310,000) | 4'-phosphopantetheinyl transferase ffp (Bacillus subtilis), Q9F4F7 | Biochemical Sfp PPTase activity, qHTS;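 also: the enzyme is Sfp with the accession as filed and its product quenches rhodamine fluorescence; 0% = enzyme reaction without inhibitor and -100% = no enzyme wells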
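Step 1, compound plus 15 nM Sfp-PPTase, 15 min, room temperature. Step 2, add rhodamine-CoA (5 uM) and BHQ-2-YbbR (12.5 uM). Step 3, read 525/598 nm fluorescence at 0 and 30 min.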
PLK1 PBD inh – qHTS for Inhibitors of PLK1-PDB (polo-like kinase 1 - polo-box domain): Primary Screen | AID 720504, 2013 | Potency, µM, without a hit: max response, negative = inhibition, usual class: inhibitors | Serine/threonine-protein kinase PLK1 (Homo sapiens), P53350 | actives 2.8% (n = 360,000) | Plk1 PBD binding of FITC phosphopeptide, fluorescence polarization; also: series mostly up to about 57 µM; nearly all actives have a fitted effect of over 65% in size
Target sequence (P53350 whole entry, looked up, the tested form may be a part): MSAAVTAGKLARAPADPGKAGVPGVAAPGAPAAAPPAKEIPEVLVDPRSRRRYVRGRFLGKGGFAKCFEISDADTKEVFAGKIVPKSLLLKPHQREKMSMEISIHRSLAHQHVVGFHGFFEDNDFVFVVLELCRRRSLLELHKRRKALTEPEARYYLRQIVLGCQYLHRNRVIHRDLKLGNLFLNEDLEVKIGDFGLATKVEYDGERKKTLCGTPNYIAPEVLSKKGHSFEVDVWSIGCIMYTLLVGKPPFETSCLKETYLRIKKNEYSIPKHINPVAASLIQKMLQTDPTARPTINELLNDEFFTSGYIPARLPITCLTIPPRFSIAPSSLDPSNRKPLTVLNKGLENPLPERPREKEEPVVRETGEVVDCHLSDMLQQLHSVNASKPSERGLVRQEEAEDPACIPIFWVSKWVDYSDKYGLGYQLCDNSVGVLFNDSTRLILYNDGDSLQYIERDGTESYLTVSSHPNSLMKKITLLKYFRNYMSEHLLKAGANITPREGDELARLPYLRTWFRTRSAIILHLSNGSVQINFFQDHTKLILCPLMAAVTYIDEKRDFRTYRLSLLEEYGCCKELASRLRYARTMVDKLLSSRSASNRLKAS
mIDH1 inhibitor – qHTS for Inhibitors of mutant isocitrate dehydrogenase 1 (IDH1): qHTS. Potency, µM (highest dose often 76.6 µM), without a hit: at the highest dose activity change, negative = inhibition, usual class: inhibitors. actives 0.093% (n = 390,000). AID 602179, 2012. IDH1-R132H enzyme, NADPH consumption, diaphorase/resazurin fluorescence; also: nearly all actives have a fitted effect of over 65% in size
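IDH1-R132H (0.5 ug/mL) preincubated 30 min with compound, then NADPH (0.016 mM) and alpha-KG (2 mM) added; 80 min at RT, pH 7.5. Remaining NADPH coupled via diaphorase/resazurin to fluorescence (540/590 nm); concentration-response curves normalized to no-enzyme control.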
The depositor's hits bear a star; ! = not confirmed by another sample; [ ] = dose if it differs, or a comment. In the library only some 5.2% were active in any assay of this set; here they are far more common. Calls follow the shape of the dose curve; as a rule, active = well fitted curve in the direction sought with a large enough effect; inconclusive = small, poorly fitted or top-dose-only effect, or another doubt; inactive = no such curve, though single readings can be large; an effect the other way counts as inactive or inconclusive. Unless noted, % is scaled to controls: 0 for no effect and ±100 for the full control effect; potency is read from the fitted curve at half-maximal effect.

What do the screens show for `CN(Cc1cccnc1)C(=O)c1ccc(Cl)c(NS(=O)(=O)c2ccc(F)cc2)c1`?
TrxR1 substrate: 7%; VDR inhibitor: -13%; rTrxR1 inhibitor: 20%; PLK1 PBD inh: -8%; mIDH1 inhibitor: 0%

How did C(=Nc1ccc(Nc2ccccc2)cc1)c1ccc2ccccc2c1 do in these assays?
TrxR1 substrate: -4%; VDR inhibitor: -7%; rTrxR1 inhibitor: inconclusive; Sfp PPTase inh: 45µM*; PLK1 PBD inh: 0%; mIDH1 inhibitor: 8%

Results for Cc1cccc(NC(=O)c2cc(-c3ccco3)nc3ccccc23)n1 ?
TrxR1 substrate: 109%; VDR inhibitor: -12%; rTrxR1 inhibitor: inconclusive; Sfp PPTase inh: 22µM*; PLK1 PBD inh: -13%; mIDH1 inhibitor: 4%

What do the screens show for `CC1CCCC(NC(=O)COC(=O)c2ccc(N(C)C)cc2)C1C` (stereo not drawn)?
TrxR1 substrate: 17%; VDR inhibitor: 4%; rTrxR1 inhibitor: 22%; Sfp PPTase inh: -13%; PLK1 PBD inh: -1%; mIDH1 inhibitor: 7%

Results for COCCNC(=S)NCCc1ccc(Cl)cc1Cl ?
TrxR1 substrate: 0%; VDR inhibitor: -22%; rTrxR1 inhibitor: 13%; Sfp PPTase inh: 11%; PLK1 PBD inh: -17%; mIDH1 inhibitor: 16%

Results for O=C(NCc1ccc2c(c1)OCO2)C1CCCN(S(=O)(=O)c2cccc3nonc23)C1 (stereo not drawn) ?
TrxR1 substrate: 8%[57.1 µM]; VDR inhibitor: -6%; rTrxR1 inhibitor: 10%[57.1 µM]; Sfp PPTase inh: -11%; PLK1 PBD inh: 27µM*!; mIDH1 inhibitor: 9%

What do the screens show for `C=C(c1ccc(OCCO)cc1)c1ccc(OCCO)cc1`?
TrxR1 substrate: -9%[57.1 µM]; VDR inhibitor: -13%; rTrxR1 inhibitor: 2%[57.1 µM]; Sfp PPTase inh: -7%; PLK1 PBD inh: 27µM*; mIDH1 inhibitor: -2%

Results for Cc1occc1C(=O)NNS(=O)(=O)c1ccc(Cl)cc1 ?
TrxR1 substrate: -4%; VDR inhibitor: -3%; rTrxR1 inhibitor: -6%; Sfp PPTase inh: -21%; PLK1 PBD inh: 8%; mIDH1 inhibitor: 5%

What do the screens show for `Cc1cccc(-n2c(O)c(C=Nc3ccccc3)c3ccccc3c2=O)n1`?
TrxR1 substrate: -1%[57.1 µM]; VDR inhibitor: 32µM*; rTrxR1 inhibitor: 17%[57.1 µM]; Sfp PPTase inh: 0%; PLK1 PBD inh: 24µM*; mIDH1 inhibitor: -3%

Results for CC1OC(O[C@H]2CC[C@]3(C)C4C=C[C@]56OC[C@@]7(CC[C@@H](C)[C@H](C)C75)[C@H](O)C[C@@]6(C)[C@]4(C)CC[C@H]3C2(C)C)C(OC2OC(CO)C(O)C(O)C2OC2OCC(O)C(O)C2O)C(O)C1O (stereo partly drawn) ?
Sfp PPTase inh: 89µM*

How did Clc1ccc(-c2nnc(-c3ccccc3Cl)o2)cc1 do in these assays?
TrxR1 substrate: 9%[57.1 µM]; VDR inhibitor: -12%; rTrxR1 inhibitor: 2%[57.1 µM]; Sfp PPTase inh: 71µM*; PLK1 PBD inh: -4%; mIDH1 inhibitor: -4%

Results for COc1ccc2oc(=O)c(C(=O)N3CCN(c4ccc(C)cc4)CC3)cc2c1 ?
TrxR1 substrate: -6%; VDR inhibitor: -9%; rTrxR1 inhibitor: -3%; mIDH1 inhibitor: 3%

What do the screens show for `CC1(C)Cc2nc3sc(C(=O)O)c(N)c3cc2CS1`?
Sfp PPTase inh: -23%

What do the screens show for `Cc1cc([N+](=O)[O-])nn1CCCC(=O)Nc1sc2c(c1C(N)=O)CCCC2`?
TrxR1 substrate: 8%[57.1 µM]; VDR inhibitor: 32µM*; rTrxR1 inhibitor: -8%[57.1 µM]; Sfp PPTase inh: 18%; PLK1 PBD inh: 4.7µM*; mIDH1 inhibitor: 20%

Results for CCN(CC)S(=O)(=O)c1cccc(NC(=O)COC(=O)/C=C/c2ccco2)c1 ?
TrxR1 substrate: -10%; VDR inhibitor: -12%; rTrxR1 inhibitor: inconclusive; Sfp PPTase inh: 28µM*; PLK1 PBD inh: -6%; mIDH1 inhibitor: 2%

What do the screens show for `CCOC(=O)c1ccc(NC(=S)N2CCN(CCO)CC2)cc1`?
TrxR1 substrate: 11%[57.1 µM]; VDR inhibitor: inconclusive; rTrxR1 inhibitor: 16%[57.1 µM]; Sfp PPTase inh: 15%; PLK1 PBD inh: 2%; mIDH1 inhibitor: 5%

How did O=C(Cn1ncc2c([nH]c3ccccc32)c1=O)N1CCN(c2ccc(F)cc2)CC1 do in these assays?
TrxR1 substrate: -4%; VDR inhibitor: -19%; rTrxR1 inhibitor: 11%; Sfp PPTase inh: 13%; PLK1 PBD inh: inconclusive; mIDH1 inhibitor: -2%

How did CCOC(=O)Cc1csc(NS(=O)(=O)c2ccc(F)cc2)n1 do in these assays?
TrxR1 substrate: 5%[57.1 µM]; VDR inhibitor: -17%; rTrxR1 inhibitor: 10%[57.1 µM]; Sfp PPTase inh: 20%; PLK1 PBD inh: 21µM*; mIDH1 inhibitor: 3%

What do the screens show for `O=[N+]([O-])c1ccc2c(c1N1CCCCC1)=NC1(CCCCC1)[N+]=2[O-]`?
TrxR1 substrate: -17%[57.1 µM]; VDR inhibitor: -9%; rTrxR1 inhibitor: -39%; Sfp PPTase inh: 25µM*; PLK1 PBD inh: 21µM*; mIDH1 inhibitor: 11%

What do the screens show for `Nc1ncnc2c1ncn2[C@@H]1O[C@H](C(=O)NC2CC2)[C@H](O)[C@H]1O`?
rTrxR1 inhibitor: 7%

What do the screens show for `COCCNc1ncnc2ccc(-c3ccc(N(C)C)cc3)cc12`?
VDR inhibitor: 40µM*; Sfp PPTase inh: -28%

Results for COc1cc(O)cc(OC)c1OC ?
VDR inhibitor: 45µM*; Sfp PPTase inh: -4%

How did COc1ccc(N2CCN(C(=O)c3ccc4c(c3)NC(=O)C(CSCc3c(F)cccc3Cl)N4)CC2)cc1 (stereo not drawn) do in these assays?
Sfp PPTase inh: -27%

How did CC1(C)OC(=O)C2(Cc3ccc(Cl)cc3N3CCCCC32)C(=O)O1 (stereo not drawn) do in these assays?
TrxR1 substrate: 2%; VDR inhibitor: 4%; rTrxR1 inhibitor: 2%

How did COc1ccc(/C(O)=C2/C(=O)C(=O)N(CCN3CCOCC3)C2c2ccccn2)cc1OC (stereo not drawn) do in these assays?
TrxR1 substrate: -11%; VDR inhibitor: 2%; rTrxR1 inhibitor: 45µM*; Sfp PPTase inh: 50µM*; PLK1 PBD inh: -22%; mIDH1 inhibitor: 7%
